This is a sample that favours compounds with a hit; in the whole collection about 19% have one here.
SARS PLP yeast: SARS-CoV PLP inhibition in yeast. S. cerevisiae expressing SARS-CoV PLpro, growth rescue. 330,000 compounds, 0.19% hits. Potency, µM (doses to about 32.9 µM), usual class: activators; calls by dose curve; further: nearly all actives have a fitted effect of over 55% in size
CHX counter: counter-screen hit for Shiga toxin inhibitors, cycloheximide; 300,000 compounds, 12% hits; AID 2314; max response, %; cell reporter, cycloheximide protein synthesis inhibition counterscreen; in the data active means max response mostly above about 13%, no sharp cut-off; inactive means mostly below about 14%; further: read at 38.3 µM for the half of the compounds with a filed dose
Pf growth 96h: inhibits malaria parasite growth, 96 h | P. falciparum luciferase reporter growth, 96 h | 320,000 compounds, 6.9% hits | Potency, µM (titrated, usually from 28.7 µM), usual class: inhibitors
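P. falciparum expressing integrated firefly luciferase grown in erythrocytes (2% hematocrit, 0.05% parasitemia final) with compounds for 96 hours at 37 C, 5% CO2. Growth inhibition read as loss of luminescence after adding luciferase detection reagent.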
Shiga inhibitor: inhibitors of Shiga toxin in Vero cells; Vero cells, Shiga toxin protein synthesis inhibition reporter; inhibition, % at 38.7 µM; 290,000 compounds, 9.2% hits; in the data active means inhibition mostly above about 28%, no sharp cut-off; inactive means mostly below about 43%
Pf growth 48h: P. falciparum growth inhibition at 48 hours (one generation); Potency, µM (highest dose often 28.7 µM), most hits filed as inhibitors; P. falciparum luciferase growth in erythrocytes, 48 h; 310,000 compounds, 5.9% hits; AID 504832
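Firefly luciferase activity from engineered P. falciparum reports growth; inhibitors lower the luminescent signal. Cultures contained 2% hematocrit erythrocytes at 0.1% final parasitemia.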
AMA1-RON2 inh: AMA1-RON2 (P. falciparum) interaction inhibition; AlphaScreen AMA1-biotinylated RON2 peptide binding; 360,000 compounds, 0.2% hits; Potency, µM (top dose mostly 58.2 µM), usual class: inhibitors; further: nearly all actives have a fitted effect of over 45% in size
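AMA1 (3D7) with his tag at 25 nM final met compounds first, then biotinylated RON2 peptide at 25 nM; detection used donor plus acceptor beads, 10 µg/mL apiece, read by AlphaScreen after 30 min at room temperature.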
Large screens that a line does not name were inactive. Unless noted, the call rests on the fitted dose curve; in most records, active means well fitted curve in the direction sought with a large enough effect; inconclusive means small, poorly fitted or top-dose-only effect, or another doubt; inactive means no such curve, though single readings can be large; an effect the other way counts as inactive or inconclusive.

Cc1ccc(-n2ncc3c2CC(C)(C)CC3NC(=O)CCc2cccnc2)cc1 (stereo not drawn)	Pf growth 96h 11.7µM
CCn1c(SCC(=O)Nc2ccc3c(c2)OCO3)nc2c1c(=O)n(C)c(=O)n2C	Pf growth 96h inconclusive
CC1c2cc3c(cc2CCN1S(=O)(=O)c1ccccc1)OCCCO3 (stereo not drawn)	none
Cc1ccc2c(C)c(C(=O)N3CCC(O)(c4ccccc4)CC3)oc2c1C	Pf growth 48h inconclusive
O=C(CCCn1c(=O)[nH]c2ccc(Br)cc2c1=O)NCc1ccc(Cl)cc1	none
CCOC(=O)c1sc2nc(C)nc(SC(C)C(=O)NC3CC3)c2c1C (stereo not drawn)	none (no result: CHX counter, Shiga inhibitor)
COc1ccc(Cl)cc1NS(=O)(=O)c1c(C)[nH]c(=O)[nH]c1=O	none
CN(C(=O)c1cccc(S(=O)(=O)N2CCOCC2)c1)c1c(N)n(Cc2ccccc2)c(=O)[nH]c1=O	none (no result: CHX counter, Shiga inhibitor)
COc1ccc2[nH]c3c(NCCC4=CCCCC4)ncnc3c2c1	CHX counter 32.9, Pf growth 96h 3.7µM, Shiga inhibitor 125.4, AMA1-RON2 inh inconclusive
COc1cc([C@@H]2OC[C@@H]3[C@H]2CO[C@@H]3c2ccc3c(c2)OCO3)ccc1O	none (no result: CHX counter, Pf growth 96h, Shiga inhibitor, Pf growth 48h)
COc1ccc(CNC(=O)c2ccc3c(c2)NC(=O)C(C)S3)cc1 (stereo not drawn)	CHX counter 21, Shiga inhibitor 37
COc1cc(/C=N/NC(=S)Nc2cccc(S(=O)(=O)N(C)C)c2)ccc1O	CHX counter 30, Pf growth 96h inconclusive, Shiga inhibitor 49
NC(=O)C1=C[C@@H](C2CCCCC2)C[C@@H](OCCCCO)O1	none
CCOC(=O)c1sc2cccc(F)c2c1N	CHX counter 25.3, Pf growth 96h inconclusive, Shiga inhibitor 25.1
Nc1cnc(-c2ccccc2)nc1Cl	Shiga inhibitor 13
CC1CCN(c2nc(CN3CCCCC3)nc3scc(-c4ccccc4)c23)CC1	Pf growth 96h 1.5µM, Pf growth 48h 2.3µM
COc1cccc(C2=CC(c3ccc(C)cc3)n3ncnc3N2)c1 (stereo not drawn)	Pf growth 48h inconclusive (no result: AMA1-RON2 inh)
Cc1ccc(-c2nnn(CC(=O)N(CCCO)C(C(=O)NC3CCCC3)c3ccc(F)cc3)n2)o1 (stereo not drawn)	none
Cc1ccc(NC(=S)N2CCC(N(C)CC3CCCO3)CC2)cc1C (stereo not drawn)	Pf growth 96h 1.47µM
CC1NC(=O)c2cccnc2-n2c1nc1ccccc1c2=O (stereo not drawn)	none (no result: SARS PLP yeast, CHX counter, Pf growth 96h, Shiga inhibitor, Pf growth 48h)
O=C(O)Cn1nc(-c2ccc(Cl)cc2)ccc1=O	Pf growth 96h 13µM
CCOC(=O)c1ncccc1NC(=O)CC(=O)Nc1cccnc1C(=O)OCC	AMA1-RON2 inh 14µM (no result: SARS PLP yeast, CHX counter, Pf growth 96h, Shiga inhibitor, Pf growth 48h)
COc1cccc(/C=C2\Oc3cc(OC(=O)N4CCOCC4)ccc3C2=O)c1	none
O=C(Nc1cc(S(=O)(=O)N2CCCCC2)ccc1Oc1ccccc1)C1=COCCO1	Pf growth 96h 10µM, Pf growth 48h 10µM
CCCCOc1ccc(NC(=O)CN2CCN(C(=O)OCC)CC2)cc1	Pf growth 96h inconclusive, Pf growth 48h 9.3µM
O=C(CSc1nc(Cc2ccccc2)nc2ccccc12)c1ccc2c(c1)OCCO2	Pf growth 96h inconclusive, Pf growth 48h 9.28µM
Cc1ccncc1CNC(=O)c1ccccc1	none (no result: SARS PLP yeast, CHX counter, Pf growth 96h, Shiga inhibitor, Pf growth 48h)
CCN1CCN(c2ccc(S(=O)(=O)N3CCCCC3)cc2NC(=O)c2cccc(Cl)c2)CC1	Pf growth 96h 8.3µM, Pf growth 48h inconclusive (no result: CHX counter, Shiga inhibitor)
COc1cc(NC(=O)c2cc(-n3cnnc3)ccc2Cl)cc(OC)c1	SARS PLP yeast inconclusive, Pf growth 96h 13µM
O=C(Nc1cccnc1)OCc1ccccc1	CHX counter 19
